# Counter-ions that a name gives are not always drawn.
# Test system: S. enterica typhimurium tolC KO
# Assay: growth AUC normalised to DMSO control (median) (fraction of control); higher = less growth inhibition, active = hit call of the paper
# Details: 20 µM;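 active = normalised median growth AUC below 0.1 of DMSO control; inactive = AUC 0.1 or higher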
# Procedure, shortened: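 Anaerobic growth was tracked hourly at OD578 for 24 h in 96-well plates of mGAM seeded at OD578 0.01 with each approved-drug library compound at 20 μM and 1% DMSO. Strains had first been passaged twice overnight without oxygen. Three biological replicates were run. The reported median is the area under the curve, calculated by the trapezoidal rule on curves truncated at entry into stationary phase and normalised to vehicle wells on the same plate.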
# 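Also: active when median AUC fell below 0.1.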
row,SMILES,growth AUC normalised to DMSO control
1,CN(C)CCCN1c2ccccc2[S+]([O-])c2ccc(Cl)cc21 (stereo not drawn) [Chlorpromazine Sulfoxide],1.01 (inactive)
2,Nc1c2ccccc2nc2ccccc12 [Aminacrine],0.903 (inactive)
3,Cc1ccc(=O)n(-c2ccccc2)c1 [Pirfenidone],1 (inactive)
4,O=C1Nc2ccccc2C1(c1ccc(O)cc1)c1ccc(O)cc1 [Oxyphenisatin],0.99 (inactive)
5,Nc1ccc2cc3ccc(N)cc3nc2c1 [Proflavine hemisulfate],0.91 (inactive)
6,CS(=O)(=O)c1ccc([C@@H](O)[C@@H](CF)NC(=O)C(Cl)Cl)cc1 [Florfenicol],0.00279 (active)
7,CC(=O)Nc1ccccc1 [Acetanilide],1.01 (inactive)
8,N[C@@H](CCC(=O)N[C@@H](CS)C(=O)NCC(=O)O)C(=O)O [Glutathione],0.956 (inactive)
9,NC(=O)Cc1cccc(C(=O)c2ccccc2)c1N [Nepafenac],1.02 (inactive)
10,OC(CNCC(O)C1CCc2cc(F)ccc2O1)C1CCc2cc(F)ccc2O1 (stereo not drawn) [Nebivolol hydrochloride],0.925 (inactive)
11,C=C1CC[C@H](O)C/C1=C/C=C1\CCC[C@]2(C)[C@@H]([C@H](C)CCCC(C)C)CC[C@@H]12 [Cholecalciferol],0.982 (inactive)
12,O=C(O)Cc1csc(-c2ccc(Cl)cc2)n1 [Fenclozic acid],0.98 (inactive)
13,CCCCCNC(=N)N/N=C/c1c[nH]c2ccc(OC)cc12 [Tegaserod maleate],0.941 (inactive)

# Source: the supplement of paper PMC12350171
